Source: PubChem BioAssay (Tox21)
Unmarked numbers belong to inactive results. Active and inactive are the calls of the source. Calls follow the shape of the dose curve; as a rule, active = well fitted curve in the direction sought with a large enough effect in the repeat runs; inconclusive = weak or mixed curves; inactive = flat fitted curve, though single readings scatter.

Test: qHTS assay to test for compound auto fluorescence at 460 nm (blue) in HEK293 cells (AID 720678)
Conditions: blue autofluorescence 405/460 nm; series mostly up to 91.3 µM; fluorescence, % of triamterene: at the top concentration
From the text: National Center for Advancing Translational Sciences [NCATS]
NIH Chemical Genomics Center [NCGC]
U.S. Environmental Protection Agency [EPA]
National Institutes of Environmental Health Sciences [NIEHS]
National Toxicology Program [NTP]
U.S. Food and Drug Administration [FDA]
Compound auto fluorescence often interferes with screening of the compound library against various biological targets and signaling pathways. Some of these compounds may have fluorophoric properties. Such properties may interfere with the assay outputs resulting in false positives and/or negatives. To decrease such complications and ensure the compound activities are relevant in terms of biological response, the Tox21 10K compound library was screened for auto fluorescence.
From the fluorophores used as reporter signals in our screening assays, the auto fluorescence equivalencies of compounds against three fluorophores have been evaluated: Triamterene, Fluorescein and Rose Bengal sodium for blue, green and red fluorescence, respectively. The fluorescence intensities were measured using Excitation/Emission wavelengths at 405/460nm, 485/535nm and 540/590nm for blue, green and red labels, respectively. This assay includes the blue fluorescence data.
Tox21 Assay Protocol Summary:
2,000 HEK293 cells in 5 uL of culture medium containing 10% dialyzed FBS per well were dispensed into black wall/clear bottom 1536-well plates using a Multidrop Combi Dispenser (Thermo Scientific). The assay plates were incubated for 4-5 hr at 37C to allow cell attachment to the well bottom, followed by the transfer of 23 nL compound or DMSO vehicle by a pintool work station (Kalypsys, San Diego, CA). After the assay plates were incubated overnight at 37C and 5% CO2, fluorescence intensities in the assay plates were measured by an Envision (PerkinElmer, Shelton, CT) plate reader using three labels for measuring blue, green and red fluorescence at […] 460, 535 and 590nm respectively.
% is scaled to controls: 0 for no effect and ±100 for the full control effect.

SMILES | fluorescence, % of triamterene | outcome
O=P(O)(Oc1ccccc1)Oc1ccccc1 | -0.0607% | –
Oc1c(Cl)cccc1Cl | 0.0103% | –
O=C(CCN1CC1)OCC(CO)(COC(=O)CCN1CC1)COC(=O)CCN1CC1 | -0.0489% | –
O=[N+]([O-])c1ccc(CBr)cc1 | -0.0263% [at 95.7 µM] | –
C1CCC(C2CCCCC2)CC1 | 0.266% | –
CNC(=O)N(C)c1nc2ccccc2s1 | -0.192% | –
CCCSC(=O)Cl | -0.0908% | –
CCCCN(CCCCO)N=O | 0.147% | –
CC1CN1P(=O)(N1CC1C)N1CC1C (stereo not given) | 1.22% | –
[O]=[Cd] | – | inactive
COC(=O)C1=CCCN(C)C1 | -0.0322% [at 46 µM] | –
O=C(O)C(Br)CBr (stereo not given) | -0.0783% [at 95.7 µM] | –
OCCSCSCCO | -0.185% | –
C#CCN1C(=O)COc2cc(F)c(N3C(=O)C4=C(CCCC4)C3=O)cc21 | 0.0093% | –
CN1CCC(O)(c2ccc(F)cc2)C(C(=O)c2ccc(F)cc2)C1 (stereo not given) | 0.0157% [at 46 µM] | –
CSc1ccc(C(=O)C(C)(C)N2CCOCC2)cc1 | 0.0081% | –
ClCC(Cl)(Cl)Cl | 0.0271% [at 95.7 µM] | –
CC1CCC(=O)O1 (stereo not given) | 0.112% | –
COc1cc(C[C@@H](C)N)c(OC)cc1C | 0.0269% [at 95.7 µM] | –
Fc1ccc(C2(Cn3cncn3)OC2c2ccccc2Cl)cc1 (stereo not given) | -0.262% | –

SMILES | fluorescence, % of triamterene | outcome
CCCCOC(=O)c1ccccc1N | 0.0335% | –
CCCSP(=O)(OCC)Oc1ccc(Br)cc1Cl (stereo not given) | -0.0261% [at 46 µM] | –
CCN(CC)C(=O)[C@@H]1C=C2c3cccc4[nH]cc(c34)C[C@H]2N(C)C1 | – | inactive
CC(Cl)(Cl)[N+](=O)[O-] | 0.0439% | –
O=c1oc2ccccc2c(O)c1C1CCCc2ccccc21 (stereo not given) | 0.0486% | –
Nc1c(Br)cc([N+](=O)[O-])cc1[N+](=O)[O-] | -0.41% [at 95.7 µM] | –
C[C@H]1CCC[C@H](O)CCCCCc2cc(O)cc(O)c2C(=O)O1 | – | inactive
COP(=S)(OC)Oc1ccc(S(N)(=O)=O)cc1 | -0.11% [at 46 µM] | –
CCC/C(=N\OCC)C1=C(O)CC(CC(C)SCC)CC1=O (stereo not given) | 0.0293% | –
CC(C)[N+](=O)[O-] | -0.0469% | –
O=C(CCCN1CCC(n2c(=O)[nH]c3ccccc32)CC1)c1ccc(F)cc1 | 0.114% [at 18.6 µM] | –
CCS(=O)(=O)C(C)(C)S(=O)(=O)CC | 0.0713% [at 46 µM] | –
OC(Cn1cncn1)(c1ccc(F)cc1)c1ccccc1F (stereo not given) | -0.09% | –
CCCCOC(=O)[C@@H](C)Oc1ccc(Oc2ccc(C#N)cc2F)cc1 | -0.07% | –
Nc1cc2c3c(c1)C(c1ccccc1)=N[C@@H](NC(=O)c1cccnc1)C(=O)N3CC2 | 0.376% | –
O=C1CN=C(c2ccccc2)c2cc([N+](=O)[O-])ccc2N1 | 3.74% [at 46 µM] | –
N#CCCC#N | -0.316% | –
O=[N+]([O-])c1cccc2c([N+](=O)[O-])cccc12 | -0.0215% | –
O=C1c2ccccc2C(=O)c2ccccc21 | 0.118% [at 46 µM] | –
CCC#N | -0.0185% [at 95.7 µM] | –
